# Among all 69,000 compounds or so, about 8,600 (12%) showed an effect of 50% or more. Only a selection was taken, and strong results are over-represented in it overall.
# System: Plasmodium berghei
# Experiment: Screen against P. berghei liver stage (PbLuc), transformed with Luciferase, at 10uM
# Format: functional, HepG2
# Conditions: tested at 10 uM
row,SMILES,INHIBITION
1,CN(C)c1ccc(-c2cccc(-c3ccn(CCCO)n3)c2)nn1,-121%
2,Cc1nsc2ncc(C(=O)N3CCCC3c3cnn(C)c3)cc12 (stereo not drawn),19.2%
3,c1cnc2[nH]c(C3CCNCC3)c(CN3CCOCC3)c2c1,6.32%
4,Cc1cnc(C(=O)NC(CN2CCCC2=O)c2ccccc2)cn1 (stereo not drawn),-15.543%
5,COc1ncc(-c2ccc(NC(C)=O)cc2)c(OC)n1,14%
6,Cc1cc(CNC2(c3ccccc3F)CC2)no1,-4.73%
7,c1ccc(N2CCOCC3(CCCN(c4nccs4)C3)C2)nc1 (stereo not drawn),19.8%
8,Cc1cnc2[nH]c(C(F)(F)F)c(CN3CCSCC3)c2c1,21.1%
9,CN1CC(C(=O)NCCc2ccc(Br)cc2F)CC1=O (stereo not drawn),-57%
10,Cc1cc(C)c2nc(C)c(C(=O)N3CCC(N4CCCC4)CC3)cc2c1,31%
11,Cc1cc(C[C@@H]2CCC[C@H]2NCc2ccccc2C(F)(F)F)on1,70.5%
12,CNC(=O)[C@@]12CCO[C@@H]1CCN(S(=O)(=O)c1cccnc1)C2,23.9%
13,COc1cc(C(=O)Nc2c(C)noc2C)ccc1C,18.6%
14,Cc1cnccc1CN(C)C(=O)C(C)(C)NC(=O)c1cccs1,37.9%
15,COCCCNCc1cc(O)c2cc(C)cc(C)c2n1,51.2%
16,Cn1nccc1CCC(=O)N1CCC(c2cnccn2)CC1,54.4%
17,CS(=O)(=O)N1CCCC1c1ccnc2nccn12 (stereo not drawn),10.3545%
18,Cc1nc2ccccc2c(=O)n1CCCC(=O)N1CCNC(=O)CC1,4.37%
19,CS(=O)(=O)NCCCNC(=O)c1cccc(-n2cccc2)c1,13.4%
20,O=C(Cc1ccc(F)cc1F)NCC(=O)Nc1ccccn1,45%
21,Cc1csc(CN2CC[C@H]3C[C@@H](c4nnc(C)[nH]4)O[C@@H]3C2)n1,72.3%
22,CN1CCOC(CNCC(=O)NCCc2ccc(F)cc2)C1 (stereo not drawn),-2.27%
23,CC(C)(C)NC(=O)C1(Cc2ccccc2-c2ccncc2)CCOCC1,17.1%
24,CS(=O)(=O)N1C[C@H]2CCCN(Cc3cccs3)[C@H]2C1,24.6%
25,NCCc1cccc(CN2CCN(c3ccccc3)C(=O)C2)c1,26.8%

row,SMILES,INHIBITION
1,O=C(NCCCO)C1(N2CCCCC2)Cc2ccccc2C1,0.818%
2,Cc1ccc(C(=O)N2Cc3ccccc3C2)cc1N1CCNC1=O,2.74%
3,CC(=O)Nc1nc(C2CCN(C(=O)C3CCC3)CC2)cs1,36.7%
4,c1cc(CN2C[C@@H]3OCCN(CCN4CCCC4)[C@@H]3C2)cs1,11.3%
5,CC(=O)N1N=C(c2ccco2)OC1C(=O)N(CC(C)C)CC(C)C (stereo not drawn),-33%
6,Cc1ccc(S(=O)(=O)N2CCCC(c3n[nH]cc3C(=O)N(C)C)C2)cc1 (stereo not drawn),11.8%
7,CC(C)c1nc(CN2CCN(C(=O)OC(C)(C)C)C(C)C2)no1 (stereo not drawn),-9.35%
8,COCCN(CCOC)C(=O)c1ccoc1C,-0.551%
9,CS(=O)(=O)CCOCCNc1ccc(C(F)(F)F)cc1C#N,-13.4%
10,Cn1ccnc1C(=O)N[C@@H]1CN(CC2CCOCC2)[C@@H]2CCCO[C@@H]21,63.8%
11,Cc1cn(-c2ccccc2)nc1NS(=O)(=O)c1cccc(C(=O)O)c1,40.9%
12,CC(=O)N1CCC2(CC1)c1ncc(-c3ccccc3)n1CCN2C,43%
13,O=C(Cc1ccsc1)N1CCC(Cn2cc(CCO)nn2)CC1,57.1%
14,Cc1ccc2c(c1)N(C(=O)C1CCCOC1)CCC2 (stereo not drawn),-27%
15,CCN1C(=O)CCC12CCCN(Cc1nccs1)CC2 (stereo not drawn),59.7%
16,O=C1CC(c2ccc(F)cc2)Cc2[nH]c(=O)c(C(=O)O)cc21 (stereo not drawn),-67.9%
17,Cc1nsc(N2CCCN(C(=O)NCc3cc(C)on3)CC2)n1,45%
18,N#Cc1cc(F)ccc1CN1CCCCC1Cn1cccn1 (stereo not drawn),5.03%
19,Cc1cc(C)n(C2CN(CC(=O)N(C)Cc3ccsc3)C2)n1,75.7%
20,CCN1C[C@@H]2CN(S(=O)(=O)c3cccs3)C[C@@H]2C1=O,-24.5%
21,OC1(CN2CCN(c3cccc(C(F)(F)F)c3)CC2)CNCCOC1 (stereo not drawn),41.5%
22,CC1c2ccc(F)cc2CCN1C(=O)c1[nH]c(=O)[nH]c(=O)c1N (stereo not drawn),23.6%
23,CN(CC(=O)N1CCCCC1c1nc(C(C)(C)C)cs1)C1CC1 (stereo not drawn),-19.9%
24,CCC(C)N(Cc1cccnc1)C(=O)c1ncccc1O (stereo not drawn),39.9%
25,Cc1cnc(N2CCCC(c3ccccc3)C2)nc1-c1ncnn1C (stereo not drawn),39.3%

row,SMILES,INHIBITION
1,CSCc1ccc(C(=O)NCCCNc2ccc(C(F)(F)F)cn2)cc1,60.95%
2,COC1CCN(c2ccc(F)cc2CN(C)C(=O)c2cc[nH]n2)CC1,-74.8%
3,CNS(=O)(=O)c1ccc(C(=O)N2CCCC2c2ccccc2C)o1 (stereo not drawn),7.27%
4,CCN1CCOCC2(CCCN(C(=O)c3cnccn3)C2)C1 (stereo not drawn),-8.51%
5,Cc1nn(C)c2ncc(S(=O)(=O)N3CCCC(C)CC3)cc12 (stereo not drawn),45.1%
6,O=C(NCCNc1ncccn1)C1CC(=O)N(CC(F)(F)F)C1 (stereo not drawn),19.5%
7,O=C(c1cnccn1)N(CCO)Cc1cc(Br)ccc1F,-7.81%
8,COc1cnc(CSc2nnc(C)s2)cc1OCC(=O)NC(C)(C)C,-3.11%
9,O=C(c1cc2c(s1)CCN2C(=O)C1CC1)N1CCCC1,23.3%
10,O=C(NCc1cccnc1)C1CC(=O)N(CC2CC2)C1 (stereo not drawn),37%
11,CCC(=O)N1Cc2nccn2CC(CN(C)Cc2cccnc2)C1 (stereo not drawn),39.2%
12,c1ccc2c(N3CCOC(Cn4cccn4)C3)ncnc2c1 (stereo not drawn),4.48%
13,CNC(=O)Cc1ccc(-n2ccnc2-c2ccc(C(=O)O)s2)cc1,51.2%
14,CC(c1nc(C2CC2)no1)N1CCN(Cc2cccc(C#N)c2)CC1 (stereo not drawn),60.5%
15,COCCC1(C(=O)O)CCCN(C(=O)c2cc(Cl)ccc2F)C1 (stereo not drawn),58.8%
16,O=S(=O)(NCCCn1cncn1)c1ccc2c(c1)CCO2,44.9%
17,CC(O)CN1CCC(=O)N(Cc2ccccc2)Cc2ccccc21 (stereo not drawn),28.3%
18,N#Cc1c(Cl)nsc1NCc1ccc(N2CCSCC2)cc1,59.5%
19,CCc1nc(CN2CCN(C(C)c3nc(C4CC4)no3)CC2)no1 (stereo not drawn),-23.9%
20,COc1cccc(C(=O)N2CCc3nc(C4CCCN4)ncc3C2)c1 (stereo not drawn),59.3%
21,Cc1cc(CN2C[C@@H]3CC[C@H]2CN(Cc2c(C)noc2C)C3)ccc1F,-63.6%
22,COc1ccc(CN2CCC3(CC2)CCN(CC(C)C)C3=O)cc1,13.2%
23,O=C1OCCN1CCSc1nnnn1CC(F)(F)F,42.4%

# Source: ChEMBL document CHEMBL4513216, “Probing the Open Global Health Chemical Diversity Library for Multistage-Active Starting Points for Next-Generation Antimalarials” (ACS Infect Dis, 2020)
